Our source for the composite z-score and z-score values is PubChem BioAssay.

Active and inactive are the calls of the source. Unless noted, the rule behind the calls is not given here.

Experiment [1] can be described thus: anti-His antibody binders, primary screen, artefact control for SMM control protein annotation, biochemical, small-molecule microarray, 635 nm fluorescence (AID 1128).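 Note: score merges feature fluorescence with signal-to-noise for each printed compound spot.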 The settings on record: anti-His Alexa647 antibody binding, higher = more signal.
Experiment [2] has as its system Human papillomavirus type 1a E7 protein (residues 1-88). The experiment in a line: HPV1a E7 small-molecule binders, primary screen, biochemical, small-molecule microarray, residues 1-88, 635 nm (AID 1129). The settings on record: small-molecule microarray binding, fluorescence 635 nm; higher = more signal.
The target in experiment [3] is Focal adhesion kinase 1 (Homo sapiens) (UniProt Q05397). The experiment in a line: small-molecule microarray binders of FAK, primary screen, biochemical, 635/667 nm fluorescence, BSA, DTT (AID 1130).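 Note: composite of spot emission at 667 nm and signal to noise over triplicate slides.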 The settings on record: PTK2 binding, 635 nm fluorescence, higher = more signal.
The test system of experiment [4] is Fibrinogen (Alexa647-labelled). The experiment in a line: fibrinogen binders on compound microarrays, profiling panel, artefact control for SMM control-protein annotation, biochemical, small-molecule microarray, 635/667 nm fluorescence (AID 1131).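 Note: z-score merges 667 nm fluorescence with per-spot signal-to-noise over triplicate slides.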 The settings on record: fibrinogen-A647 binding fluorescence, higher = more signal.
Experiment [5] concerns the target Follistatin (Homo sapiens) (UniProt P19883). Kind of experiment: follistatin binders on small-molecule microarrays, primary screen, biochemical, small-molecule microarray, 635/667 nm fluorescence (AID 1132). The settings on record: FST binding, 635 nm fluorescence, higher = more signal.
In experiment [6] the target is Fibroblast growth factor 2 (Homo sapiens) (UniProt P09038). Kind of experiment: FGF2 binders on small-molecule microarrays, primary screen, biochemical, small-molecule microarray, 635/667 nm fluorescence (AID 1133). The settings on record: small-molecule microarray binding, FGF2, fluorescence 635/667; higher = more signal.
The nature of experiment [7]: mitochondrial membrane potential change in A549 cells, profiling panel, cell-based, JC-1 fluorescence, basal, 24 h, 100 nL (AID 1138).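 Note: A549 lung adenocarcinoma cells under basal conditions with no added stimulus; test concentration not given here.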 The settings on record: higher = more signal.
Experiment [8] relates to Lefty1. Kind of experiment: Lefty1 binders on small-molecule microarrays, primary screen, biochemical, small-molecule microarray, 635/667 nm fluorescence (AID 1139). The settings on record: small-molecule microarray binding, fluorescence 635/667; higher = more signal.
Experiment [9] deals with wheat germ agglutinin (Triticum aestivum), Alexa647-labelled. The experiment in a line: wheat germ agglutinin binders on compound microarrays, profiling panel, artefact control for SMM control-protein annotation, biochemical, small-molecule microarray, 635/667 nm fluorescence (AID 1140).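 Note: score merges 667 nm feature emission with signal to noise over triplicate slides.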 The settings on record: WGA-A647 binding, 635 nm fluorescence, higher = more signal.
The target of experiment [10] is Luciferin 4-monooxygenase (Photinus pyralis) (UniProt P08659). The experiment in a line: firefly luciferase enzyme inhibitors, primary screen, biochemical, luminescence, purified enzyme, 2006 set (AID 1141).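 Note: cell-free assay with purified firefly luciferase at 100 ng per well in PBS; test concentration not given here.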 The settings on record: SteadyGlo luminescence, 30 min, higher = more signal, called active from +8 up or from −8 down.
Experiment [11] deals with Wnt5a (protein binding on small-molecule microarray). The experiment in a line: Wnt5a binders on small-molecule microarray, primary screen, biophysical, 635/667 nm fluorescence (AID 1142).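 Note: fluorescence read at 667 nm with signal to noise per printed feature.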 The settings on record: 635 nm fluorescence, higher = more signal.
Experiment [12] in a line: cell viability in Huh7 cells, primary screen, cytotoxicity control for HCV replication inhibitor project, CellTiter-Glo luminescence, basal, 48 h (AID 1143).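 Note: Huh7 hepatoma cells carrying a hepatitis C replication reporter with no stimulus; test concentration not given here.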 The settings on record: Huh7 HCV replicon, higher = more signal, called active from +8 up or from −8 down.
Experiment [13] can be described thus: P. aeruginosa biofilm formation inhibitors, primary screen, PAO1 strain, BacTiter-Glo luminescence, LB-PBS (AID 1144). The settings on record: 12 h, higher = more signal.
The nature of experiment [14]: CREB reporter modulators without forskolin, primary screen, cell-based, PC12, CRE-LacZ reporter, unstimulated (AID 1145). The settings on record: no forskolin, luminescence, 4.5 h, higher = more signal, called active from +8 up or from −8 down.
Experiment [15] is described as follows: CREB reporter modulators under forskolin, primary screen, cell-based, PC12, CRE-LacZ reporter, forskolin-stimulated (AID 1146).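 Note: PC12 cells with 6xCRE LacZ reporter stimulated by forskolin 10 µM; beta-galactosidase reporter signal reflecting CREB driven transcription.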 The settings on record: luminescence, 4.5 h, higher = more signal, called active from +8 up or from −8 down.
The target in experiment [16] is Streptavidin (Streptomyces avidinii) (UniProt P22629). Kind of experiment: streptavidin binders on small-molecule microarray, primary screen, artefact control for SMM compound annotation, biophysical, 635/667 nm fluorescence (AID 1147).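 Note: signal reflects streptavidin binding to arrayed compounds as a control protein.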 The settings on record: streptavidin binding, higher = more signal.
A short description of experiment [17]: small-molecule binders of probe aInhba, primary screen, biochemical, small-molecule microarray, 635/667 nm fluorescence (AID 1148).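 Note: score merges 667nm spot fluorescence with signal-to-noise for antibody binding to printed compounds.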 The settings on record: higher = more signal.
Experiment [18] deals with Torsin-1A (Homo sapiens) (UniProt O14656). The experiment in a line: torsin A binders from cell lysate, primary screen, small-molecule microarray, wild-type, 635/667 nm (AID 1149). The settings on record: COS7 hTOR1A-WT lysate, 635 nm fluorescence, higher = more signal.
The target is the same in experiment [19]. Kind of experiment: small-molecule binders of mutant TOR1A in lysate, primary screen, cell lysate, small-molecule microarray, COS7 lysate, 635/667 nm fluorescence (AID 1150).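 Note: score pools 667 nm emission and signal to noise measuring lysate protein binding.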 The settings on record: COS7 hTOR1A mutant lysate, 635 nm fluorescence, higher = more signal.
Experiment [20] concerns Sonic hedgehog protein (Shh). Kind of experiment: small-molecule binders of Shh protein, primary screen, biochemical, small-molecule microarray, 635/667 nm fluorescence (AID 1151).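 Note: Shh protein binding to compounds spotted on small-molecule microarray slides; score combines spot fluorescence intensity with signal-to-noise across triplicate slides.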 The settings on record: small-molecule microarray binding, 635 nm fluorescence; higher = more signal.

Fibroblast growth factor 2 (Homo sapiens), sequence (P09038 whole entry, looked up): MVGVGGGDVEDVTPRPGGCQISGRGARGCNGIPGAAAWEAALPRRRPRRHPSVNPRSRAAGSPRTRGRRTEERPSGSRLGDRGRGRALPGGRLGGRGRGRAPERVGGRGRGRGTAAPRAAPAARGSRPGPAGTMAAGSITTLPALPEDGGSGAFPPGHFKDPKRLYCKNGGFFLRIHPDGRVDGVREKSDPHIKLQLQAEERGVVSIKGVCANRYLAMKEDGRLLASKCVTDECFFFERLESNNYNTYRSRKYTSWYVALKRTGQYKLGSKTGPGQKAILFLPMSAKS
Torsin-1A (Homo sapiens), sequence (O14656 whole entry, looked up): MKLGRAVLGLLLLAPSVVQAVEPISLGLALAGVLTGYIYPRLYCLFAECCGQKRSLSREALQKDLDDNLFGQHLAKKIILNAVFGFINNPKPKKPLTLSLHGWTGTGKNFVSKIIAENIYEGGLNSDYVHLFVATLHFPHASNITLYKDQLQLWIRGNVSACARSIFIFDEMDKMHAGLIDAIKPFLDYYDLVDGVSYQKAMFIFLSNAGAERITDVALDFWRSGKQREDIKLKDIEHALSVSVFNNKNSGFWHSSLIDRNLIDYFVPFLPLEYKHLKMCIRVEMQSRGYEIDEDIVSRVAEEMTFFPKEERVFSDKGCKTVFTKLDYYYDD
Luciferin 4-monooxygenase (Photinus pyralis), sequence (P08659 whole entry, looked up): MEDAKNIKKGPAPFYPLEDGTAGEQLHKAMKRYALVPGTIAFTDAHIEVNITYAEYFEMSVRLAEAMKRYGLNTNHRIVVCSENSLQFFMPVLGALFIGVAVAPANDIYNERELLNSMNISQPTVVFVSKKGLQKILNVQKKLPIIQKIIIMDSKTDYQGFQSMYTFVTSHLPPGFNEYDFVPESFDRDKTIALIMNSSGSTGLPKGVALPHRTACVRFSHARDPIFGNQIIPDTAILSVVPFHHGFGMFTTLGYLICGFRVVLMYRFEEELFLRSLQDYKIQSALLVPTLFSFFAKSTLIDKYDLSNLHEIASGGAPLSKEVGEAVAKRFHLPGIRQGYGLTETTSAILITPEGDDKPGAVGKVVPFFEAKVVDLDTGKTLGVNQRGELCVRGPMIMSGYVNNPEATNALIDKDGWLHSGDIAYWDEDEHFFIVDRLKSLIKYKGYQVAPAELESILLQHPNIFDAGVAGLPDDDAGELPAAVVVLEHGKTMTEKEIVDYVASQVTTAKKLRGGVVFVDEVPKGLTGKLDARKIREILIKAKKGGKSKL
Focal adhesion kinase 1 (Homo sapiens), sequence (Q05397 whole entry, looked up): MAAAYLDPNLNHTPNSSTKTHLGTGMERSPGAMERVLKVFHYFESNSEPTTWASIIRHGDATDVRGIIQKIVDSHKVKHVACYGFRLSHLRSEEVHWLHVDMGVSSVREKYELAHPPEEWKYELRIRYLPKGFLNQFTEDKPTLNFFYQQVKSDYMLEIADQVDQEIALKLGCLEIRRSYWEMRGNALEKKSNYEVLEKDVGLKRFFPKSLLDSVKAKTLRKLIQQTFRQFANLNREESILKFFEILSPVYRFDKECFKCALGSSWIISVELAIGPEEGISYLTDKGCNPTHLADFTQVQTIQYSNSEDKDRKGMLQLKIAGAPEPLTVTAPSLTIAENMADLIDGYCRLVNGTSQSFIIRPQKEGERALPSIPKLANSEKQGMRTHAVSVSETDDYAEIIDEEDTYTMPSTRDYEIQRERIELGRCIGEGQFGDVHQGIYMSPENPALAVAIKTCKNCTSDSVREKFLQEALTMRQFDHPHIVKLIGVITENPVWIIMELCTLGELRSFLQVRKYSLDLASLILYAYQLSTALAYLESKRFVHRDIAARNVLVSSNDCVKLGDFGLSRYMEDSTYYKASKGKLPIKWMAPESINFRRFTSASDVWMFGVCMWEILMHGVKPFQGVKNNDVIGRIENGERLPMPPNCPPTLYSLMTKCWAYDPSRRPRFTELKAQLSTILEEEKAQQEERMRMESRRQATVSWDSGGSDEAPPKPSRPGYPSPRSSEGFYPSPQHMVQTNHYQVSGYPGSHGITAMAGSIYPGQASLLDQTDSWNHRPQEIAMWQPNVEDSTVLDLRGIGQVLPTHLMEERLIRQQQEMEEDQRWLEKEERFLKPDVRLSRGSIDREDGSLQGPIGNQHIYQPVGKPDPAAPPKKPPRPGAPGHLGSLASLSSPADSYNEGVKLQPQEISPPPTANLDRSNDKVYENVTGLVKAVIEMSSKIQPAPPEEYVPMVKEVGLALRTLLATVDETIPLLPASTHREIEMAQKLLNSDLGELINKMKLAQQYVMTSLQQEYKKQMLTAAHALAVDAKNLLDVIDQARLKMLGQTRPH
Follistatin (Homo sapiens), sequence (P19883 whole entry, looked up): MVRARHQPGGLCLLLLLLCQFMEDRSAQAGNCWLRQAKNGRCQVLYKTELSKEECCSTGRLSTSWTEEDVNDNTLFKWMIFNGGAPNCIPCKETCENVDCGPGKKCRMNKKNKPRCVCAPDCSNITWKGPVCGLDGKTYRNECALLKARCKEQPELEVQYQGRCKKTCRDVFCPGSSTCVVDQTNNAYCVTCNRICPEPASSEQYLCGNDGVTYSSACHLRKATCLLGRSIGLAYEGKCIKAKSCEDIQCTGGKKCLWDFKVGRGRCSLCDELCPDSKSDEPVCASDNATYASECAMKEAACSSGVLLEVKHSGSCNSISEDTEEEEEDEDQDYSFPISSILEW
Streptavidin (Streptomyces avidinii), sequence (P22629 whole entry, looked up): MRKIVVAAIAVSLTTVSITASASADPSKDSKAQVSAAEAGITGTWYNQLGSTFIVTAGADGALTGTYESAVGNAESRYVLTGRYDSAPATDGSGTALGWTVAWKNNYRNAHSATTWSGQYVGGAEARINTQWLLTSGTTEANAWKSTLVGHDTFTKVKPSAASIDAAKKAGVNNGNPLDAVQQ

With `CC(C)C(O)C1C=CC2C(=O)N(C)C(=O)C2N1N1CCCCC1` (stereo not given), the composite z-score in experiment [1] is -0.0134; in experiment [2] it was 1.11; in experiment [3] it was 0.776; in experiment [4], 0.447; in [5], 0.336; in experiment [6] it was 0.329. Besides, the composite z-score in [8] was -0.146; in experiment [9] it was 0.763; in experiment [11], -0.0226; in experiment [16] it was 0.482; in experiment [17], -0.0704; in experiment [18], -0.0881. Further, the composite z-score in [19] was found to be 1.29; in experiment [20] it was 0.192. Also, the z-score in [7] is -0.115; in experiment [10], -0.686 (inactive); in experiment [12], 0.788 (inactive); in experiment [13], -0.775 (inactive); in [14], -0.133 (inactive); in experiment [15], 0.0399 (inactive).

In the case of `COC(=O)c1nc2oc1CC[C@@H](CO)NC(=O)N(C)Cc1cn(nn1)C[C@H](Cc1ccccc1)NC2=O`, the composite z-score in experiment [1] was 0.0255; in experiment [2], -0.151; in experiment [3], -0.242; in experiment [4], 0.0318; in [5], 0.905; in experiment [6] it was 1.06. Moreover, the composite z-score in [8] was 0.17; in [9], 0.536; in [11], -0.0811; in experiment [16], -0.357; in experiment [17] it was -0.016; in experiment [18] it was -0.685. Besides, the composite z-score in experiment [19] was -1.25; in [20], 0.337. Besides, the z-score in experiment [7] was 0.457; in experiment [10], 0.376 (inactive); in experiment [12], -0.0962 (inactive); in [13] it was 0.0307 (inactive); in experiment [14], 4.65 (inactive); in experiment [15], 0.338 (inactive).

For `O=C(N1CCCCC1)[C@]1(CCS(=O)(=O)c2ccccc2)N=C(c2ccc(OCCCO)cc2)O[C@@H]1c1ccccc1`, the composite z-score was 3.05 in experiment [1]; 1.22 in [2]; 1.29 in experiment [3]; 0.949 in experiment [4]; 1.18 in experiment [5]; 0.619 in experiment [6]. Also, the composite z-score is 0.211 in experiment [8]; 1.31 in experiment [9]; 0.497 in [11]; 0.721 in experiment [16]; 0.461 in experiment [17]; 0.608 in [18]. In addition, the figures for the composite z-score in experiment [19] and in experiment [20] were 0.885 and 0.624, respectively. For the same molecule, the z-score in [7] was -0.913; in [10] it was -0.149 (inactive); in experiment [12], -5.48 (inactive); in experiment [13] it was 0.13 (inactive); in experiment [14] it was 1.16 (inactive); in experiment [15], -0.526 (inactive).

As to `CCCCCN1CC=CC23O[C@@H]4C=CCCOC(=O)C4[C@H]2C(=O)N(CCCO)[C@@H]3C1=O` (stereo not given in full), the composite z-score in experiment [1] is 0.199; in experiment [2], -0.388; in experiment [3] it was -0.572; in experiment [4], -0.677; in experiment [5], -0.182; in experiment [6] it was -0.311. Further, the composite z-score is -0.364 in experiment [8]; 0.0083 in experiment [9]; -0.309 in experiment [11]; -0.559 in experiment [16]; -0.128 in experiment [17]; -0.0271 in experiment [18]. The values for the composite z-score in [19] and in experiment [20] were -1.09 and 0.4, respectively. Besides, the z-score in [7] was -0.891; in [10], 0.126 (inactive); in [12], -2.45 (inactive); in [13], -1.06 (inactive); in [14], -0.492 (inactive); in experiment [15] it was -0.285 (inactive).

Consider `COc1cc2c(cc1O)C(c1ccc(CN3CCCC3)cc1)N(Cc1sc3ccccc3c1Cl)CC2` (stereo not given), for which the composite z-score in experiment [1] was 0.423; in experiment [2], -0.18; in experiment [3], 0.0344; in experiment [4] it was 0.455; in experiment [5], 1.03; in [6], 1.17. The composite z-score was 0.501 in experiment [8]; 0.421 in experiment [9]; 0.0746 in experiment [11]; 0.706 in [16]; -0.292 in experiment [17]; 0.834 in [18]. For the same molecule, the figures for the composite z-score in experiment [19] and in experiment [20] were 0.309 and 0.436, respectively. Also, the z-score was -0.763 in experiment [7]; 1.14 (inactive) in experiment [10]; -3.63 (inactive) in experiment [12]; -0.0323 (inactive) in experiment [13]; 0.416 (inactive) in experiment [14]; 0.821 (inactive) in experiment [15].
